Among the data in PubChem BioAssay (NCATS) are Potency, outcome and % pathology change, negative = correction values, retold here.

The structures appear in SMILES notation. Inconclusive results are not listed. A call without a number means that no potency is given here. A number with no mark means an inactive call. Calls of active or inactive are those of the source. Unless noted, calls come from the whole dose curve; as a rule, active = well fitted curve in the direction sought with a large enough effect; inconclusive = small, poorly fitted or top-dose-only effect, or another doubt; inactive = no such curve, though single readings can be large; an effect the other way counts as inactive or inconclusive. Where a SMILES comes first, the peptide text is derived from it. Bridges are numbered along the chain shown (N, C = ends). [ ]: non-standard residue; d: D form. hArg = N=C(N)NCCCC[C@H](N)C(=O)O; Mpa = O=C(O)CCS

Assay [1] can be described thus: A High-Content qHTS Against Drug Library for the Identification of Small Molecules that Inhibit DYT1 Early Onset Primary Dystonia-Associated Cell Pathology (AID 1645839; calls by dose curve; note: series mostly up to about 46 µM). The essentials:
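Readout: %pathology, the punctate EGFP-TorsinA distribution from imaging, as the primary channel and cell count as the toxicity counterscreen. HEK293 Flp-In cells expressing delE TorsinA were induced with tetracycline and treated with compound for 48 h.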
On the technique in general: qHTS replaces the single test concentration by a dilution series.

The target in assay [2] is Cytochrome P450 2D6 (Homo sapiens) (UniProt P10635). Description: Cytochrome P450 family 2 subfamily D member 6 (CYP2D6) small molecule antagonists: luciferase biochemical (cell-free) qHTS assay (AID 1645840; active = well fitted curve in the direction sought with a large enough effect in the repeat runs; an effect the other way counts as inactive or inconclusive; note: nearly all actives have a fitted effect of over 55% in size; note: potency is the fitted concentration of half-maximal effect). The procedure, abridged: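 P450-Glo luminescent screen: recombinant CYP2D6 enzyme–proluciferin substrate mix preincubated with compound 10 min at room temperature, then NADPH regeneration added for 1 h at room temperature. Detection reagent added for 20 min; luciferin light read as relative luminescence units.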

Assay [3] deals with Cytochrome P450 2C9 (Homo sapiens) (UniProt P11712). Briefly: Cytochrome P450 family 2 subfamily C member 9 (CYP2C9) small molecule antagonists: luciferase biochemical (cell-free) qHTS assay (AID 1645842; active = well fitted curve in the direction sought with a large enough effect in the repeat runs; an effect the other way counts as inactive or inconclusive; note: nearly all actives have a fitted effect of over 55% in size; note: potency is the fitted concentration of half-maximal effect). The essentials:
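Luminescence, after 20 min with luciferin detection reagent, reflected CYP2C9 turnover during a 1 h NADPH-driven reaction at 37C. Enzyme-substrate mix contained 0.4% bovine serum albumin and was preincubated with compound 10 min at room temperature.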

Assay [4] in a line: Primary qHTS for small molecule stabilizers of the endoplasmic reticulum resident proteome: Secreted ER Calcium Modulated Protein (SERCaMP) assay (AID 1508630). The essentials:
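GLuc-SERCaMP-expressing SH-SY5Y cells, pretreated 16 h with compound, are challenged with thapsigargin to empty ER calcium stores; after 4 h, coelenterazine is added directly to the medium and luminescence is imaged.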

Assay [5] is described as follows: Primary qHTS for inhibitors of nuclear receptor binding SET domain protein 2 (NSD2) in an isogenic RCH-ACV NSD2 p.E1099K mutant (9B) (AID 1645876). Note: nearly all actives have a fitted effect of over 70% in size.
The target in assay [6] is Cytochrome P450 3A4 (Homo sapiens) (UniProt P08684). Briefly: Cytochrome P450 family 3 subfamily A member 4 (CYP3A4) small molecule antagonists: luciferase qHTS assay (AID 1645841; active = well fitted curve in the direction sought with a large enough effect in the repeat runs; an effect the other way counts as inactive or inconclusive; note: nearly all actives have a fitted effect of over 45% in size). The procedure, abridged: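 P450-Glo CYP3A4 enzyme with proluciferin substrate was preincubated with DMSO-dissolved compounds for 10 min at room temperature. NADPH regeneration solution started a 1 h reaction. Detection reagent stopped it, and luminescence was read after 20 min.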
Chain of Cytochrome P450 3A4 (Homo sapiens) (P08684 whole entry, looked up): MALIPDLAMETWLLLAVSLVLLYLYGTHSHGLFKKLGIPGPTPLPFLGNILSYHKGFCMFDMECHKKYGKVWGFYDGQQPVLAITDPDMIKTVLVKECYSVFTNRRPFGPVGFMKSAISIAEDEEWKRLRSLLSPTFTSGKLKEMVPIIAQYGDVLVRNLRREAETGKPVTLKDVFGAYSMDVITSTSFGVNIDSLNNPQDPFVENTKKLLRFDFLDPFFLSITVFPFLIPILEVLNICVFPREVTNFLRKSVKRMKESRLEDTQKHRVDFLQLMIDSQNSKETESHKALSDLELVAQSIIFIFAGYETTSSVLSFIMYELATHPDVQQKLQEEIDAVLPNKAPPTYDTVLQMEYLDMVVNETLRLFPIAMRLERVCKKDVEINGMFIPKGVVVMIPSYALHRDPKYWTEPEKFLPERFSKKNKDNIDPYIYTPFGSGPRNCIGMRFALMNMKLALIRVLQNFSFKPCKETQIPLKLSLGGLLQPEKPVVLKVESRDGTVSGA

Chain of Cytochrome P450 2D6 (Homo sapiens) (P10635 whole entry, looked up): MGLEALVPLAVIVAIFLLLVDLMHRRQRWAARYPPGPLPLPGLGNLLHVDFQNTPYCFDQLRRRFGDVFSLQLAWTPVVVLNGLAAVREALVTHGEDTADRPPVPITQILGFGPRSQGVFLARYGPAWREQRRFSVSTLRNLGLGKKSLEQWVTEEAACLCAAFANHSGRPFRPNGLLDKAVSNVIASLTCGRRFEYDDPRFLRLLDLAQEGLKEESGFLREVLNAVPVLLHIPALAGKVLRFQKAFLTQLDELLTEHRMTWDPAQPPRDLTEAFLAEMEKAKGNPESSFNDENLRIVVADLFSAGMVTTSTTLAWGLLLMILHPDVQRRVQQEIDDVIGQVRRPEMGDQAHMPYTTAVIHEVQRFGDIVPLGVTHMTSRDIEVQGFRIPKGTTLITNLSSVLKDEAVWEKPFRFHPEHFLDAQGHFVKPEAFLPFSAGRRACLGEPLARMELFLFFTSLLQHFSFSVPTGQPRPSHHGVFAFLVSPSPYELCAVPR
Chain of Cytochrome P450 2C9 (Homo sapiens) (P11712 whole entry, looked up): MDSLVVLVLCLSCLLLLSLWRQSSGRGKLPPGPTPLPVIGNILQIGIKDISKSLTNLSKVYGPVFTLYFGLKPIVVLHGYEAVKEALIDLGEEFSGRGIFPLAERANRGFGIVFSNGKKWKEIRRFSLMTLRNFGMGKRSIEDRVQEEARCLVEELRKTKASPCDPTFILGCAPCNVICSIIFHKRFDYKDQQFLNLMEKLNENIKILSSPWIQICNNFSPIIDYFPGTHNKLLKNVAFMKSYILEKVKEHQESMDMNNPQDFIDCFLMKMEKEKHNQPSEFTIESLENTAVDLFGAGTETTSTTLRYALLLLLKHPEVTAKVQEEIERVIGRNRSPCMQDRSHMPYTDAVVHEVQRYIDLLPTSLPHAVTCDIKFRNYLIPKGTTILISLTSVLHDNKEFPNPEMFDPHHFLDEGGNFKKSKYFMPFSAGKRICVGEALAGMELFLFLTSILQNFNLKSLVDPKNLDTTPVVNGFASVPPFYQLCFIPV

With `NNc1nnc(NN)c2ccccc12`, the Potency entry in assay [1] and in assay [3] was “inactive” each time. The Potency in assay [2] was 22.9 µM (active).

Regarding `CC(=O)N[C@@H](Cc1ccc(O)cc1)C(=O)O`, the outcome in assay [4] was inactive. Besides, the Potency entry in assay [1], in assay [3] and in assay [5] was “inactive” each time.

Take `CC(C)=CCC/C(C)=C/CO`: in assay [4], the outcome was inactive. The Potency result in assay [1] and in assay [5] was “inactive” in each case.

For `Nc1ccc(C(=O)Oc2ccccc2)c(O)c1`, in assay [4], the result was inactive. Besides, the Potency result in assay [1] and in assay [5] was “inactive” each time.

In the case of `N[C@@H](Cc1ccc(O)cc1)C(=O)O`, the % pathology change, negative = correction in assay [1] is -10.7% [at 9.22 µM].

For `Cc1c(NC(=O)c2cccnc2)c(=O)n(-c2ccccc2)n1C`, the Potency result in assay [1] and in assay [2] was “inactive” each time.

Regarding `C/C=C/C(=O)N(CC)c1ccccc1C`, the Potency entry in assay [1], in assay [2], in assay [3] and in assay [5] was “inactive” each time. In assay [6], the outcome was inactive.

Regarding `Cc1cc(=O)[nH]c(=S)[nH]1`, the Potency result in assay [1], in assay [2] and in assay [3] was “inactive” each time.

Regarding `CCCNC(C)(C)COC(=O)c1ccccc1`, in assay [4], the result was inactive. In addition, the Potency result in assay [1] and in assay [5] was “inactive” each time.

As to `COc1ccc(NS(=O)(=O)c2ccc(N)cc2)nn1`, the Potency result in assay [1] is “inactive”.

On to `COc1ccccc1Oc1c(NS(=O)(=O)c2ccc(C(C)(C)C)cc2)nc(-c2ncccn2)nc1OCCO`, for which the outcome in assay [4] was inactive. The Potency entry in assay [2] is “inactive”.

`O=C1CC[C@@H](C(=O)O)N1`: the outcome in assay [4] was inactive. The Potency entry in assay [1], in assay [3] and in assay [5] was “inactive” in each case.

With `Cc1ccsc1/C=C/C1=NCCCN1C`, the outcome in assay [4] was inactive. Besides, the Potency entry in assay [1] and in assay [5] was “inactive” each time.

`CC(=O)N1C[C@H](O)C[C@H]1C(=O)O`: the Potency entry in assay [1] and in assay [2] was “inactive” in each case.

As for `Nc1ncnc(Nc2ccccc2)n1`, the outcome in assay [4] was inactive. The Potency result in assay [1] and in assay [5] was “inactive” throughout.

For the compound `NC(=O)[C@@H]1CSSCCC(=O)N[C@@H](CCCCN=C(N)N)C(=O)NCC(=O)N[C@@H](CC(=O)O)C(=O)N[C@@H](Cc2c[nH]c3ccccc23)C(=O)N2CCC[C@H]2C(=O)N1` ([Mpa][hArg]GDWPC-NH2; disulfide 1-7), the Potency entry in assay [1] and in assay [2] was “inactive” in each case.

With `CN[C@@H]1[C@H](O)[C@H](NC)[C@H]2O[C@@]3(O)C(=O)C[C@@H](C)O[C@H]3O[C@@H]2[C@H]1O`, the outcome in assay [4] was inactive. Also, the Potency entry in assay [1] and in assay [5] was “inactive” each time.

`CC(CSC(=O)c1ccccc1)C(=O)N1C[C@@H](Sc2ccccc2)C[C@H]1C(=O)O` (stereo partly specified): the outcome in assay [4] was inactive. Further, the Potency result in assay [1] and in assay [5] was “inactive” in each case.

On to `CN1C[C@@H]2C[C@H]1CN2c1cc2c(cc1F)c(=O)c(C(=O)O)cn2C1CC1`, for which the result in assay [4] was inactive. Further, the Potency result in assay [1], in assay [3] and in assay [5] was “inactive” throughout.

For the compound `CCCCC1(COC(=O)CCC(=O)O)C(=O)N(c2ccccc2)N(c2ccccc2)C1=O`, the result in assay [4] was inactive. In addition, the Potency entry in assay [1] and in assay [5] was “inactive” throughout.

As for `O=C(O)CCC(=O)O`, in assay [1], the Potency result is “inactive”.

On to `CC(C)C[C@@H](N)C(=O)O`, for which the result in assay [4] was inactive. The Potency entry in assay [1] and in assay [5] was “inactive” each time.

Consider `COc1ccc(-c2cc(=O)c3c(O)cc(O[C@@H]4O[C@H](CO[C@@H]5O[C@@H](C)[C@H](O)[C@@H](O)[C@H]5O)[C@@H](O)[C@H](O)[C@H]4O)cc3o2)cc1O`, for which the result in assay [4] was inactive. Also, the Potency entry in assay [3] and in assay [5] was “inactive” each time.

For the compound `CN1C(C)(C)CCCC1(C)C`, the outcome in assay [4] was inactive. Further, the Potency entry in assay [1] and in assay [5] was “inactive” in each case.

Consider `C[N+](C)(C)CC(O)CC(=O)[O-]` (stereo unspecified), for which the outcome in assay [4] was inactive. Further, the Potency entry in assay [1], in assay [3] and in assay [5] was “inactive” each time.

In the case of `Cc1cccc(Nc2ccccc2C(=O)O)c1C`, in assay [4], the outcome was inactive. The Potency result in assay [2] and in assay [5] was “inactive” in each case.

As to `CC(=O)N[C@@H](CC(C)C)C(=O)O`, the result in assay [4] was inactive. Moreover, the Potency result in assay [1] and in assay [5] was “inactive” each time.

Take `NS(=O)(=O)c1cc2c(cc1C(F)(F)F)NCNS2(=O)=O`: the outcome in assay [4] was inactive. In addition, the Potency result in assay [1] and in assay [5] was “inactive” throughout.

In the case of `CN/C(=C\[N+](=O)[O-])NCCSCc1csc(CN(C)C)n1`, in assay [4], the outcome was inactive. The Potency entry in assay [1] and in assay [5] was “inactive” each time.

On to `O=C(O)CCCc1ccccc1`, for which the outcome in assay [4] was inactive. Further, the Potency entry in assay [1] and in assay [5] was “inactive” in each case.

Consider `CC(=O)SC[C@@H](Cc1ccccc1)C(=O)NCC(=O)OCc1ccccc1`, for which, in assay [1], the Potency result is “inactive”. For the same compound, the Potency in assay [2] is 6.17 µM (active).

For `O=C(NCC(O)CO)c1c(I)c(C(=O)NCC(O)CO)c(I)c(N(CCO)C(=O)CO)c1I` (stereo unspecified), the result in assay [4] was inactive. For the same compound, the Potency entry in assay [1], in assay [3] and in assay [5] was “inactive” each time.

For `CC(N)CCCC(C)(C)O` (stereo unspecified), the Potency entry in assay [2], in assay [3] and in assay [5] was “inactive” in each case.

With `NC(=O)CC[C@@H](N)C(=O)O`, the Potency result in assay [1] and in assay [5] was “inactive” in each case.

As for `Nc1ccc(S(=O)(=O)c2ccc(N)cc2)cc1`, the Potency result in assay [1], in assay [3] and in assay [5] was “inactive” each time.

For `CCCCCCCCCCCCCCCCCCO`, the Potency entry in assay [1], in assay [3] and in assay [5] was “inactive” throughout.

As for `O=C(O)Cn1c(C(=O)Nc2nc(-c3ccccc3Cl)cs2)cc2ccccc21`, the Potency result in assay [5] was “inactive”.

Regarding `CN[C@@H]1[C@@H](O)[C@@H](O[C@@H]2[C@H](O)[C@H](O[C@H]3OC(CN)=CC[C@H]3N)[C@@H](N)C[C@H]2N)OCC1(C)O` (stereo partly specified), the Potency entry in assay [1] and in assay [5] was “inactive” in each case.

As for `CC(C)CCOC(=O)c1ccc(N(C)C)cc1`, the Potency result in assay [1] and in assay [5] was “inactive” throughout. Further, the Potency in assay [3] is 6.92 µM (active).

On to `O=C1C(c2[nH]c3ccccc3c2O)=Nc2ccccc21`, for which the Potency result in assay [1] and in assay [5] was “inactive” each time.
